ADAM17 inh: inhibits human ADAM17; P78536; recombinant ADAM17, EDANS/DABCYL FRET peptide cleavage; inhibition, % at 6.95 µM; 370,000 compounds, 0.83% hits; AID 720648;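 active means inhibition above the mean of compounds lying between control limits plus 3 SD, set per campaign, cut at about 8.5% in these data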;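 further: 0% = DMSO-only wells as the low control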
PLC-gamma1 inh: blocks human PLC-gamma1 enzyme activity; P19174; 370,000 compounds, 0.84% hits; inhibition, % at 12.2 µM; purified PLC-gamma1, fluorogenic substrate, fluorescence
PLCb3 inh: PLC-beta3 (human) inhibition, primary screen; Q01970; Purified PLC-beta3, fluorogenic substrate, fluorescence; inhibition, % at 12.2 µM; 370,000 compounds, 0.18% hits; AID 720704; in the data active means inhibition above about 11%;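 further: 0% = median of compound wells on plate and 100% = full blocker control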
ADAM10 inh: inhibitors of human ADAM10. O14672. recombinant ADAM10, EDANS/DABCYL FRET peptide cleavage, 3 h. inhibition, % at 7 µM. 370,000 compounds, 0.62% hits. AID 720582;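 active means inhibition above a per-campaign cutoff equal to the mean of compounds falling between control-based bounds plus 3 SD, cut at about 20% in these data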;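 further: 0% = DMSO wells while the 100% control is not disclosed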
Rce1 inh: yeast Ras-converting enzyme inhibition; Q03530; yeast membranes, quenched prenylated peptide cleavage fluorescence; calls only; 290,000 compounds, 0.27% hits;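 active means fall in fluorescence gain of 50% or more versus controls, with final raw signal at or below 3038400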;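 further: plate controls were neutral control wells for no effect and wells lacking membranes for full effect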
PLCgamma1 ctr: counter-screen for PLC-beta3 inhibitors: inhibitors of human PLC-gamma1. shares compounds with PLC-gamma1 inh. purified PLC-gamma1, fluorogenic substrate, fluorescence. inhibition, % at 12.3 µM. 3,300 compounds, 3.1% hits
PLCb3 confirm: confirmation of human PLC-beta3 inhibitors. shares compounds with PLC-gamma1 inh. inhibition, % at 12.3 µM. 3,300 compounds, 1% hits. purified PLC-beta3, fluorogenic substrate fluorescence; in the data active means inhibition above about 11%
Active calls of the source: *. Rows were chosen to be rich in hits. Some 2.1% of all compounds tested hit in one or more screens of this group. Unless noted, no stated cut-off is given here; in the data, active means inhibition above about 9.5%; inactive means the rest.

Results for COc1ccc(Cl)cc1C(=O)NCc1ccco1 ?
ADAM17 inh: 5; PLC-gamma1 inh: 13*; PLCb3 inh: -5; ADAM10 inh: 5; Rce1 inh: inactive; PLCgamma1 ctr: -5; PLCb3 confirm: -1

Results for COC(=O)C1=C(N)Oc2cc(C)n(Cc3cccnc3)c(=O)c2C1c1cccc(OC)c1OC (stereo unspecified) ?
ADAM17 inh: 4; PLC-gamma1 inh: 9.7*; PLCb3 inh: 9; ADAM10 inh: -6; PLCgamma1 ctr: -6; PLCb3 confirm: -2

How did CC(=O)CSc1ccc(C(=O)O)cn1 do in these assays?
ADAM17 inh: 2; PLC-gamma1 inh: 3; PLCb3 inh: 4; ADAM10 inh: 3; Rce1 inh: inactive

Results for Cc1cc(NC(=O)C(C)SCC(=O)OC(C)C(=O)Nc2ccccc2C)no1 (stereo unspecified) ?
ADAM17 inh: -1; PLC-gamma1 inh: 2; PLCb3 inh: -5; ADAM10 inh: -6; Rce1 inh: inactive

Results for Cc1cc(=O)[nH]c(SCC(=O)Nc2ccc(C)c(S(=O)(=O)N3CCCCC3)c2)n1 ?
ADAM17 inh: 2; PLC-gamma1 inh: 12*; PLCb3 inh: -2; ADAM10 inh: 4; Rce1 inh: inactive; PLCgamma1 ctr: -3; PLCb3 confirm: -1

Results for O=C(O)c1ccccc1N1C(=O)C2C3c4ccccc4C(Br)(c4ccccc43)C2C1=O (stereo unspecified) ?
ADAM17 inh: -1; PLC-gamma1 inh: 18*; PLCb3 inh: -4; ADAM10 inh: 1; Rce1 inh: inactive; PLCgamma1 ctr: 0; PLCb3 confirm: 2

What do the screens show for `O=[N+]([O-])c1ccc(C[n+]2cccc3ccccc32)cc1`?
ADAM17 inh: 0; PLC-gamma1 inh: -6; PLCb3 inh: -15; ADAM10 inh: 5; Rce1 inh: inactive

Results for Cn1c(=O)[nH]c(=O)c2c1nc(SCCN1CCOCC1)n2CCCc1ccccc1 ?
ADAM17 inh: 4; PLC-gamma1 inh: 6; PLCb3 inh: 12*; ADAM10 inh: 0; Rce1 inh: inactive; PLCgamma1 ctr: 0; PLCb3 confirm: 1

Results for COC(=O)c1cccc(OCCCN2CCC(C(O)(c3ccccc3)c3ccccc3)CC2)c1 ?
ADAM17 inh: -1; PLC-gamma1 inh: 9.7*; PLCb3 inh: 5; ADAM10 inh: -2; PLCgamma1 ctr: -2; PLCb3 confirm: -5

How did O=C1NC[C@H](CCCCN2CCN(Cc3ccccc3)C(=O)C2=O)N(CC2CCCCC2)C1=O do in these assays?
ADAM17 inh: 0; PLC-gamma1 inh: 1; PLCb3 inh: 3; ADAM10 inh: 1

What do the screens show for `COc1ccccc1CCCNC(=O)C1CCC(=O)N(CCCN2CCCC2=O)C1` (stereo unspecified)?
ADAM17 inh: -7; PLC-gamma1 inh: 2; PLCb3 inh: -7; ADAM10 inh: -8; Rce1 inh: inactive

Results for O=C(CN1c2ccccc2Sc2ccccc21)N/N=C/c1ccccc1 ?
ADAM17 inh: 1; PLC-gamma1 inh: -1; PLCb3 inh: -5; ADAM10 inh: 4; Rce1 inh: inactive

Results for NC1=NC2(CCN(Cc3ccccc3)CC2)n2c(nc3ccccc32)N1 ?
ADAM17 inh: 4; PLC-gamma1 inh: 12*; PLCb3 inh: 4; ADAM10 inh: 6; Rce1 inh: inactive; PLCgamma1 ctr: -2; PLCb3 confirm: -5

How did CCCCc1ccc(/C(C)=N/Nc2cc(N3CCOCC3)nc(C)n2)cc1 do in these assays?
ADAM17 inh: 2; PLC-gamma1 inh: 3; PLCb3 inh: -6; ADAM10 inh: 15; Rce1 inh: inactive

How did Cc1cccc(Oc2nccc(C(F)(F)F)c2C(=O)Nc2ccc(F)cc2F)c1 do in these assays?
ADAM17 inh: 2; PLC-gamma1 inh: 7; PLCb3 inh: -1; ADAM10 inh: 5; Rce1 inh: inactive

What do the screens show for `Cc1ccc(C(C)C)cc1NC(=O)Nc1ccc([N+](=O)[O-])cc1`?
ADAM17 inh: 0; PLC-gamma1 inh: 5; PLCb3 inh: 12*; ADAM10 inh: 9; Rce1 inh: inactive; PLCgamma1 ctr: 5; PLCb3 confirm: 10

How did Cc1ccc(CNC(=O)C(C)OC(=O)c2ccco2)cc1 (stereo unspecified) do in these assays?
ADAM17 inh: 0; PLC-gamma1 inh: 13*; PLCb3 inh: 2; ADAM10 inh: 4; Rce1 inh: inactive; PLCgamma1 ctr: 4; PLCb3 confirm: 2

What do the screens show for `Cc1cc(NC(=O)CSc2nnc(-c3cccs3)n2N)no1`?
ADAM17 inh: 2; PLC-gamma1 inh: 9.9*; PLCb3 inh: 3; ADAM10 inh: 0; Rce1 inh: inactive; PLCgamma1 ctr: -3; PLCb3 confirm: -6

Results for Cc1c(Cl)cccc1NC(=S)NCCC(C)C ?
ADAM17 inh: -4; PLC-gamma1 inh: -1; PLCb3 inh: 8; ADAM10 inh: -1; Rce1 inh: inactive

What do the screens show for `Cc1ccc(C(=O)NCC(=O)NCC(=O)OCC(=O)c2ccc(F)cc2)cc1`?
ADAM17 inh: -2; PLC-gamma1 inh: 13*; PLCb3 inh: -11; ADAM10 inh: -10; Rce1 inh: inactive; PLCgamma1 ctr: -5; PLCb3 confirm: -2

Results for COc1ccc(CCC(=O)OCC(=O)Nc2c(C)n(C)n(-c3ccccc3)c2=O)cc1 ?
ADAM17 inh: -6; PLC-gamma1 inh: 0; PLCb3 inh: -5; ADAM10 inh: -12

How did O=C(NCc1ccc(Cl)cc1)C1CCN(S(=O)(=O)c2ccc(F)cc2)CC1 do in these assays?
ADAM17 inh: 4; PLC-gamma1 inh: 2; PLCb3 inh: 5; ADAM10 inh: 10; Rce1 inh: inactive

What do the screens show for `COCC(=O)Nc1cc([N+](=O)[O-])ccc1OC`?
ADAM17 inh: -3; PLC-gamma1 inh: 13*; PLCb3 inh: 5; ADAM10 inh: 2; Rce1 inh: inactive; PLCgamma1 ctr: -3; PLCb3 confirm: 0

Results for N#CCCN(Cc1cccnc1)C(=S)NC(=O)C1CC1 ?
Rce1 inh: inactive

Results for CCN(CC)C(=O)c1cc2c(=O)oc3ccccc3c2s1 ?
ADAM17 inh: 7; PLC-gamma1 inh: 11*; PLCb3 inh: 6; ADAM10 inh: -7; Rce1 inh: inactive; PLCgamma1 ctr: -5; PLCb3 confirm: -3

Results for O=C1CC(c2ccccc2)=NO1 ?
ADAM17 inh: 0; PLC-gamma1 inh: -1; PLCb3 inh: -3; ADAM10 inh: -2

Screens: PubChem, several laboratories
